# In PubChem BioAssay AID2075 (NMMLSC, 2009):
# Active and inactive are the calls of the source. The rule behind the calls is not given here.
# Target: Apoptosis regulator Bcl-2 (Homo sapiens) (UniProt P10415)
# Test: Bcl-2 Bim peptide interaction hit potency – biochemical, dose response, multiplexed HTS hits, confirmation (AID 2075)
# Sequence of Apoptosis regulator Bcl-2 (Homo sapiens) (P10415 whole entry, looked up): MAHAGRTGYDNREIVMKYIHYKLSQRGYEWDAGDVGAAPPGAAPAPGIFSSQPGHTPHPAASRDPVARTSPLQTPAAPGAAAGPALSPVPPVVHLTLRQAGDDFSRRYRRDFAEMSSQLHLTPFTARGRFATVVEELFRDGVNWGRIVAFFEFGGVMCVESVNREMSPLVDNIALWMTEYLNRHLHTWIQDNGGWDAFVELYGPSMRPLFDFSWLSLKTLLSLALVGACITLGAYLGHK
smiles,measurement,value
O=C1NC(=O)C(=Cc2ccc(-c3cc(Cl)ccc3[N+](=O)[O-])o2)C(=O)N1,outcome,inactive
